Results on 39 molecules are retold here after PubChem BioAssay AID493170 (National Center for Advancing Translational Sciences (NCATS), 2011).

Each structure is given as a SMILES string. Records with an inconclusive call do not appear. A call without a number means that no potency is given here. Active and inactive are the calls of the source. Calls come from the whole dose curve; as a rule, active = well fitted inhibition curve with a large enough effect; inconclusive = small, poorly fitted or top-dose-only effect, or effect the other way; inactive = flat fitted curve, though single readings scatter.
Potency is the fitted concentration of half-maximal effect.

Ubiquitin carboxyl-terminal hydrolase 2 (Homo sapiens), sequence (O75604 whole entry, looked up): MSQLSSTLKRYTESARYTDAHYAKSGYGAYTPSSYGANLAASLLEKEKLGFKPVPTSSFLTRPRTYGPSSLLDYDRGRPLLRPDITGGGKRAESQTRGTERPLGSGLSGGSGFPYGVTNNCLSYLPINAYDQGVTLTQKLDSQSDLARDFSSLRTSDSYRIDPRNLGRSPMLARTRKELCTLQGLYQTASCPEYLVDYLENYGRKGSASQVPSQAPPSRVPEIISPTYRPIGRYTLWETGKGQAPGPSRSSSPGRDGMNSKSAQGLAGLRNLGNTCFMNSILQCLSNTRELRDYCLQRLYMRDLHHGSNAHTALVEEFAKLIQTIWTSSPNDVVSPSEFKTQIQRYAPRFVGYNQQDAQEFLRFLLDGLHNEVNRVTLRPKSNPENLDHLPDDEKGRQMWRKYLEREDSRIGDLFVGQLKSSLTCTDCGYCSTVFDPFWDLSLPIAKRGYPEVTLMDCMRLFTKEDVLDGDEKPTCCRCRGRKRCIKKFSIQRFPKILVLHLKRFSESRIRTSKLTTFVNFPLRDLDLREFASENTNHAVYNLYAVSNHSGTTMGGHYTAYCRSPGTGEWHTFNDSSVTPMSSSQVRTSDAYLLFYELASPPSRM

This experiment deals with Ubiquitin carboxyl-terminal hydrolase 2 (Homo sapiens) (UniProt O75604). Kind of experiment: Ub-rhodamine 110 based assay for inhibitors Ubiquitin-specific Protease USP2a. Note: nearly all actives have a fitted effect of over 50% in size. The settings on record: USP2a Ub-rhodamine110 cleavage, fluorescence; series mostly up to 38.3 µM. Put shortly:
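Kinetic fluorescence (485/531 nm) read each minute over 7 min after adding Ub-Rhod110 (150 nM final) to USP2a (5 nM final). The enzyme had 30 min RT exposure to compounds beforehand in Tris pH 8.0 buffer with CaCl2, CHAPS and beta-ME.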
As for `O=C(O)C1Nc2c(O)cc(Cl)c([N+](=O)[O-])c2C2C=CCC12` (centres undefined), the Potency was 3.98 µM (active).
`Cc1nn(C)cc1CNC(=O)c1ccc(Br)o1`: the Potency entry was “inactive”.
Next, `COc1cccc(NC(=O)CSc2nncn2-c2ccccn2)c1`: “inactive”; `COC(=O)c1c(O)c2c([nH]c1=O)CCCC2`: “inactive”.
As for `Cc1ccc(S(=O)(=O)N2[C@@H](c3ccc(Cl)cc3)C(C(=O)O)=CC[C@H]2c2ccc(C(C)C)cc2)cc1`, the Potency was 10 µM (active).
Consider `CC1(C)CC(=O)C2=C(C1)N(Cc1ccco1)C(=O)NC2(C(F)(F)F)C(F)(F)F`, for which the Potency entry is “inactive”.
Under `O=C1c2ccccc2CCC12N=NCC2c1ccc(Br)cc1` (centres undefined) stands “inactive”.
For `CCn1c(CN2CCOCC2)nnc1SCC(=O)Nc1ccc(C(C)=O)cc1`, the Potency result was “inactive”.
Take `COc1ccc(NC(=O)CSc2ncccc2C(=O)OC(C)C)cc1OC`: the Potency result was “inactive”.
For the molecule `C=CCn1c(N)c(C(=O)NCc2cccnc2)sc1=S`, the Potency result was “inactive”.
Next, `Cc1ccc(C)c(S(=O)(=O)c2c(N)n(/N=C/c3ccco3)c3nc4ccccc4nc23)c1`: “inactive”.
Under `CC(C)N(C(=O)c1sc2cc([N+](=O)[O-])ccc2c1Cl)C(C)C` stands “inactive”.
`COc1ccc(Cl)cc1S(=O)(=O)Nc1cccc(C(=O)O)c1`: the Potency entry was “inactive”.
Under `CC(C)Oc1ccc(C(=O)Nc2ccc(N3CCCC3)cc2)cc1` stands 10 µM (active).
For `O=C(O)c1cc(N2N=C(C(F)(F)F)/C(=C/C=C/c3ccco3)C2=O)ccc1Cl`, the Potency was 7.08 µM (active).
With `O=C(NC1CCCCC1)C(c1ccco1)N(C(=O)c1csnn1)c1cccc(F)c1` (centres undefined), the Potency entry was “inactive”.
Next, `C=CCn1c(NCc2cc(C)ccc2O)nc2ccccc21`: “inactive”; `Cc1cnc(N)c2c(=O)oc3ccccc3c12`: “inactive”.
Regarding `N=C1/C(=C\c2ccc(-c3cccc(Cl)c3)o2)C(=O)N=C2SC=C(c3ccccc3)N12`, the Potency was 11.2 µM (active).
For `CC(OC(=O)CN(C)S(=O)(=O)c1ccc(Cl)cc1)C(=O)Nc1ccc(N2CCOCC2)cc1` (centres undefined), the Potency entry was “inactive”.
Regarding `Cc1ccc(N(CC(=O)Nc2ccc(S(=O)(=O)N3CCOCC3)cc2)S(C)(=O)=O)cc1C`, the Potency entry was “inactive”.
On to `CC(=O)Nc1cc[n+](CC(=O)c2ccc(Cl)cc2)cc1`, for which the Potency entry is “inactive”.
`Cc1ccc(C(=O)NCCCc2ccccc2)s1`: the Potency entry is “inactive”.
Consider `CC1=NN(c2ccc(C)cc2)C(=O)/C1=C/c1ccc(-c2cc([N+](=O)[O-])ccc2O)o1`, for which the Potency is 10 µM (active).
As to `CN(C)CCOCCP(=O)(c1ccccc1)c1ccccc1`, the Potency result is “inactive”.
For `CNc1cccccc1=S`, the Potency was 10 µM (active).
Turning to `COc1ccccc1C(=O)N1CCN=C1SC`, the Potency entry was “inactive”.
Regarding `COc1ccc(CC(NC(C)=O)C(=O)NC2CCN(c3nc(C)cc(C)c3C#N)CC2)c(OC)c1` (centres undefined), the Potency result was “inactive”.
On to `COc1ccc(/C=C(\NC(=O)c2ccc(OC)c(OC)c2)C(=O)N2CCN(C)CC2)cc1`, for which the Potency entry is “inactive”.
Turning to `COc1cc(C(O)P(=O)(OC(C)C)c2ccc(N(C)C)cc2)cc(OC)c1OC` (centres undefined), the Potency entry is “inactive”.
On to `CCNc1sc(C(=O)c2cccs2)c(N)c1-c1nc2ccccc2s1`, for which the Potency entry was “inactive”.
Under `COc1ccc(NC(=O)CSc2nc3sc(C)cc3c(=O)n2C)c(OC)c1` stands “inactive”; under `CCN1C(=O)CSc2ccc(C(=O)NC3CCCCC3)cc21`, “inactive”.
Next, `O=C1NC[C@@H](c2ccccc2)OC(=O)[C@@H](Cc2ccc(F)cc2)CC/C=C/C[C@@H]1CC(=O)N(CCO)Cc1ccccc1`: “inactive”; `O=C(C[n+]1ccc(C(=O)N/N=C/c2ccc(OCc3ccccc3)cc2)cc1)c1ccccc1`: 8.91 µM (active); `Cc1ccc(C(=O)NCCNS(=O)(=O)c2ccccc2)cc1`: “inactive”.
As for `COc1cccc(N2C(=O)C3CCCN3C2c2ccc(N(C)C)cc2)c1` (centres undefined), the Potency result is “inactive”.
Regarding `COC(=O)C1CCN(C(=O)c2cc(-c3ccco3)nc3ccccc23)CC1`, the Potency is 3.55 µM (active).
As for `COc1ccc2cc(CN(C(=O)Nc3ccccc3)C3CCCC3)c(=O)[nH]c2c1`, the Potency entry is “inactive”.
